Source: PMC5700166
Changes are numbered by the printed parent chain.

How the values were obtained:
Experiment in all cases: protein-binding microarray (PBM); PBM: ~300 nM protein, 6 mM HEPES pH 7.8, 80 mM KCl, 0.5 mM EDTA, 0.5 mM EGTA, 6% glycerol, 35 ng/ul poly-dIdC, 1% milk, 1 h, room temperature; Ap Aiptasia and Nv Nematostella (sea anemones) / Co Capsaspora / Aq Amphimedon (sponge) / Dm Drosophila / Hu human; RHD is the Rel homology domain; high values mean tight binding
Conditions in all cases: dsDNA, one strand shown
[1] = biological target: T1, GST-Ap-NF-kB RHD (Exaiptasia pallida (Aiptasia), UniProt A0A913YAJ5 2-422)
T1 sequence: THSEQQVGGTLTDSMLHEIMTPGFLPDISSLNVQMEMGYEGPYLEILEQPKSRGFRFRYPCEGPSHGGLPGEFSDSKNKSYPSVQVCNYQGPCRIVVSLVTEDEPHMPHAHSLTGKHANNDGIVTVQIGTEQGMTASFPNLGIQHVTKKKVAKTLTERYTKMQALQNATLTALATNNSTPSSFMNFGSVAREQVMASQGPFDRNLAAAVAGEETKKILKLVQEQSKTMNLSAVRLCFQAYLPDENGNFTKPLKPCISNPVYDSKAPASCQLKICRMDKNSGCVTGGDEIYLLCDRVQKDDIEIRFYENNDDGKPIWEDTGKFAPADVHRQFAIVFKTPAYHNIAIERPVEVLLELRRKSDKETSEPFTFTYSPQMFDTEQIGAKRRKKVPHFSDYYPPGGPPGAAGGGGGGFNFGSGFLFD

[2] = biological target: T2, GST-Nv-NF-kB (Cys allele) (Nematostella vectensis, UniProt E5G601 2-411)
T2 sequence: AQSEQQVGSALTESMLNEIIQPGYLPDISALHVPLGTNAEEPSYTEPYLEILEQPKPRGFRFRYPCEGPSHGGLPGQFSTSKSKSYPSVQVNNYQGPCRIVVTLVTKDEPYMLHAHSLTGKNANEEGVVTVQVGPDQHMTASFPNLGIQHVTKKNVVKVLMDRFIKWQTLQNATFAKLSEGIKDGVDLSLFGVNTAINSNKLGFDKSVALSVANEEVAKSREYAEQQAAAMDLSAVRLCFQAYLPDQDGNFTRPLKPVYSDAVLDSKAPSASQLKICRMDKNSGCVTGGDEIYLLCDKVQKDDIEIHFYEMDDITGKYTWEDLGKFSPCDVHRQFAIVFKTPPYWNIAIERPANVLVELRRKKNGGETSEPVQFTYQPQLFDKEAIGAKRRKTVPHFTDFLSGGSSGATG

[3] = biological target: T3, GST-Nv-NF-kB (Ser allele) (Nematostella vectensis, UniProt A7UNT2 2-411)
T3 sequence: T2 sequence with Q21R, C66S, S207N, E215Q, V217A, E225K, A268E, D399E

[4] = biological target: T4, GST-Co-NF-kB (Capsaspora owczarzaki, UniProt F1ARL5 200-546)
T4 sequence: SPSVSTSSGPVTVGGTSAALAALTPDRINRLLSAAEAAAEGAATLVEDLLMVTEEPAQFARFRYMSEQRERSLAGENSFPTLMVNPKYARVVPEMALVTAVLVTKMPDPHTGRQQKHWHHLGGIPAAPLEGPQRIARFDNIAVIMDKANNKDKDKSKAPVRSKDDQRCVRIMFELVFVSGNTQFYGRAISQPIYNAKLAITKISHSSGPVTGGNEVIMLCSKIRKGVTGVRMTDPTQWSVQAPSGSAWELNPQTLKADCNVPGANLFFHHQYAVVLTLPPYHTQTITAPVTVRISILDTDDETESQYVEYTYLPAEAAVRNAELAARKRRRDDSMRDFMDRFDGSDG

[5] = biological target: T5, GST-Dm-Relish (Drosophila melanogaster, UniProt Q94527 99-473)
T5 sequence: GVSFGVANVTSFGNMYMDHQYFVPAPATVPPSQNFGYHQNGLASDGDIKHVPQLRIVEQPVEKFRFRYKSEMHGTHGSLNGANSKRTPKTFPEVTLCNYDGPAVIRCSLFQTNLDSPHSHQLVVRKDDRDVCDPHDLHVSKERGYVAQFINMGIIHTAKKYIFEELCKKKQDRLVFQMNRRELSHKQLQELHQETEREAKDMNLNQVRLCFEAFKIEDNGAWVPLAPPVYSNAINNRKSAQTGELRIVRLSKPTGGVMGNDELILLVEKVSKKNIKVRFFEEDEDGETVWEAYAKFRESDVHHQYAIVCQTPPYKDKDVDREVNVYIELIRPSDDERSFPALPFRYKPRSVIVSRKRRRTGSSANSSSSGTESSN

[6] = biological target: T6, GST-Aq-NF-kB (Amphimedon queenslandica, UniProt A9Y5G7 2-389)
T6 sequence: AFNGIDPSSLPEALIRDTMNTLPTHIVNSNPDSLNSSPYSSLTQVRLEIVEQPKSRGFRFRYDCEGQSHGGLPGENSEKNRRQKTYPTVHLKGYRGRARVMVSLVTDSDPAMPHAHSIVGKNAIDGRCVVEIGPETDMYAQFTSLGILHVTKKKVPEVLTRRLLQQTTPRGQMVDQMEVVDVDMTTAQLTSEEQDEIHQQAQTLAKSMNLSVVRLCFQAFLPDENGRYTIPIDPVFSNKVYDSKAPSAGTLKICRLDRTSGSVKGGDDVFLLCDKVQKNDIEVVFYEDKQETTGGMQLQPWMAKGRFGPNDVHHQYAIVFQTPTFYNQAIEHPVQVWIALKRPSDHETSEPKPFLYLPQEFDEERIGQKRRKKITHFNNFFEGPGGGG

[7] = biological target: GST-Hu-p50 (Homo sapiens, UniProt P19838 7-356)
GST-Hu-p50, sequence (P19838 7-356): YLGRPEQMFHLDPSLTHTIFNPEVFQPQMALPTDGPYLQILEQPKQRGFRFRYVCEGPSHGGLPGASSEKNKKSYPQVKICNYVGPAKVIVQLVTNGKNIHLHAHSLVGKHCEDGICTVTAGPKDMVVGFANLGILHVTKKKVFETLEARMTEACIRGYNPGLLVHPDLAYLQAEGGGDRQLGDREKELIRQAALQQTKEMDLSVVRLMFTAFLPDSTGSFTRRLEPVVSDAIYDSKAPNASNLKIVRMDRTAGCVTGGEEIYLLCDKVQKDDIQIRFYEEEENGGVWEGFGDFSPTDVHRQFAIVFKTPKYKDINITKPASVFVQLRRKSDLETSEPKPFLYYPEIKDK

| Sequence | binding signal [1] [z-score] | binding signal [2] [z-score] | binding signal [3] [z-score] | binding signal [4] [z-score] | binding signal [5] [z-score] | binding signal [6] [z-score] | binding signal [7] [z-score] |
| --- | --- | --- | --- | --- | --- | --- | --- |
| CCGATTAACATCAAGGGGGAAACTGATGTTAATCGGGTCTTGATTCGCTTGACGCTGCTG | 7.59 | 7.46 | 9.77 | 8.9 | 4.03 | 5.71 | 7.63 |
| CCGATTAACATCAGGGAACACCCTGATGTTAATCGGGTCTTGATTCGCTTGACGCTGCTG | 5.03 | 4.73 | 1.87 | 2.35 | 8.18 | 7.15 | 3.05 |
| CCGATTAACATCACCCATTTCCCTGATGTTAATCGGGTCTTGATTCGCTTGACGCTGCTG | 2.51 | 3.07 | 3.99 | 3 | 1.35 | 2.52 | 2.57 |
| CCGATTAACATCACCCCCGCCCCTGATGTTAATCGGGTCTTGATTCGCTTGACGCTGCTG | 4.47 | 3.37 | 3.72 | 6.71 | 4.74 | 4.27 | 3.7 |
| CCGATTAACATCAAGGGGAAAATTGATGTTAATCGGGTCTTGATTCGCTTGACGCTGCTG | 7.28 | 8.8 | 11.5 | 8.77 | 4.19 | 7.23 | 6.72 |
| CCGATTAACATCAGGGGCGTTTATGATGTTAATCGGGTCTTGATTCGCTTGACGCTGCTG | 3.36 | 3.44 | 3.2 | 1.35 | 2.1 | 3.54 | 3.71 |
| CCGATTAACATCACAGTTCCCCCTGATGTTAATCGGGTCTTGATTCGCTTGACGCTGCTG | 6.94 | 6.16 | 7.51 | 8.18 | 3.79 | 4.7 | 5.66 |
| CCGATTAACATCAATTCTCCCCCTGATGTTAATCGGGTCTTGATTCGCTTGACGCTGCTG | 6.48 | 6.19 | 8.64 | 10.7 | 3.06 | 5.16 | 6.9 |
| CCGATTAACATCAGGGGAGTTTATGATGTTAATCGGGTCTTGATTCGCTTGACGCTGCTG | 8.25 | 6.72 | 7.68 | 4.75 | 6.12 | 6.08 | 5.95 |
| CCGATTAACATCAAACACCCCCTTGATGTTAATCGGGTCTTGATTCGCTTGACGCTGCTG | 4.95 | 5.25 | 5.61 | 3.04 | 5.63 | 6.03 | 5.5 |
| CCGATTAACATCAATTTTCCCCGTGATGTTAATCGGGTCTTGATTCGCTTGACGCTGCTG | 6.99 | 8.12 | 10.2 | 11 | 4.87 | 6.2 | 5.95 |
| CCGATTAACATCACGTTTCCCCCTGATGTTAATCGGGTCTTGATTCGCTTGACGCTGCTG | 6.91 | 6.46 | 9.03 | 9.58 | 2.71 | 5.17 | 6.64 |
| CCGATTAACATCAATATATTCCCTGATGTTAATCGGGTCTTGATTCGCTTGACGCTGCTG | 4.19 | 4.64 | 4.95 | 4.09 | 2.1 | 3.52 | 2.88 |
| CCGATTAACATCAGGGGACATTATGATGTTAATCGGGTCTTGATTCGCTTGACGCTGCTG | 5.74 | 5.19 | 5.89 | 4.2 | 3.51 | 4.62 | 4.63 |
| CCGATTAACATCAAAGTATCCCCTGATGTTAATCGGGTCTTGATTCGCTTGACGCTGCTG | 6.1 | 5.64 | 7.21 | 5.48 | 3.47 | 4.4 | 4.64 |
| CCGATTAACATCAGATCTCCCCCTGATGTTAATCGGGTCTTGATTCGCTTGACGCTGCTG | 6.98 | 5.31 | 6.01 | 8.07 | 2.64 | 4.88 | 5.76 |
| CCGATTAACATCAAGCAATCCCCTGATGTTAATCGGGTCTTGATTCGCTTGACGCTGCTG | 6.44 | 6.39 | 6.94 | 2.5 | 5.11 | 4.53 | 5.37 |
| CCGATTAACATCAGGGGGGAAAATGATGTTAATCGGGTCTTGATTCGCTTGACGCTGCTG | 7.23 | 6.13 | 8.77 | 11.5 | 4.99 | 6.28 | 7.08 |
| CCGATTAACATCACGGGGAAATCTGATGTTAATCGGGTCTTGATTCGCTTGACGCTGCTG | 7.76 | 8.56 | 10.6 | 10.1 | 6.19 | 6.37 | 6.25 |
| CCGATTAACATCAGGCAGTCCCCTGATGTTAATCGGGTCTTGATTCGCTTGACGCTGCTG | 5.54 | 4.49 | 3.59 | 1.33 | 4.55 | 5.52 | 4.48 |
| CCGATTAACATCACATCCCCCCCTGATGTTAATCGGGTCTTGATTCGCTTGACGCTGCTG | 6.1 | 4.66 | 4.88 | 6.54 | 4.53 | 4.42 | 4.32 |
| CCGATTAACATCACGGGGTTTCCTGATGTTAATCGGGTCTTGATTCGCTTGACGCTGCTG | 6.06 | 4.79 | 2.69 | 2.61 | 7.75 | 5.93 | 4.42 |
| CCGATTAACATCAAATATCCCCTTGATGTTAATCGGGTCTTGATTCGCTTGACGCTGCTG | 8.05 | 8.3 | 9.01 | 3.88 | 6.97 | 6.2 | 6.19 |
| CCGATTAACATCAATCCCCACATTGATGTTAATCGGGTCTTGATTCGCTTGACGCTGCTG | 3.58 | 4.03 | 3.93 | 2.61 | 2.63 | 2.58 | 3.86 |
